Experimental data as given in PubChem BioAssay.
Records with an inconclusive call do not appear. Calls of active or inactive are those of the source. Unless noted, no stated cut-off is given here; in the data, active means inhibition above about 80%; inactive means the rest.

Tests used:
[1] = system: Aerobactin synthetase IucA (Klebsiella pneumoniae); assay: IucA aerobactin synthetase inhibitors, biochemical, Tocris library, absorbance (AID 1345561; call rule not given here;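 further: 100% = enzyme without compound and 0% = no enzyme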); conditions: purified IucA enzyme assay, absorbance (OD) read-out; stronger effect = lower value;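 tested at 8 µM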
[2] = differential killing of epithelial or mesenchymal cells, primary screen, imaging, PC-3E GFP, TEM4-18 mCherry, co-culture (AID 1345086;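 active means compounds killing one labelled cell type while sparing the other, by normalised counts and ratio limits, not self-fluorescent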;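 on all read-outs here: cells exposed to compound for 72 h before imaging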;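 on red/green cell ratio (normalised): normalised mesenchymal count divided by normalised epithelial count so high means epithelial killing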); conditions: imaging cell counts, at 1 µM; for red/green cell ratio (normalised): actives lie on both sides, counts scaled to control wells, 1 = unselective
[3] = growth inhibition of DIPG glioma cells, dose response, cell-based, SU-DIPG-XVII, MIPE5.0, CellTiter-Glo, qHTS (AID 1347060; cut-off not given, nearly all actives have AC50 up to about 26 µM;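 on AC50: cells exposed to compound for 48 hours before viability readout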); conditions: SU-DIPG-XVII viability, CellTiter-Glo ATP luminescence
[4] = growth inhibition of DIPG glioma cells, dose response, cell-based, JHH-DIPG-1, MIPE4.0, CellTiter-Glo, qHTS (AID 1347062; cut-off not given, nearly all actives have AC50 up to about 27 µM;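 on AC50: cells exposed to compound for two days before readout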); conditions: JHH-DIPG-1 viability, CellTiter-Glo ATP luminescence
[5] = SU-DIPG-XXV glioma cell viability, MIPE5.0 library, qHTS (AID 1347068; cut-off not given, nearly all actives have IC50 up to about 30 µM;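 on IC50: cells exposed to compound for 48 hours before viability readout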)
[6] = LFS_MB_P medulloblastoma growth inhibition, cell-based, chromothripsis tumors, cisplatin or BGB combos (AID 1671449); conditions: LFS_MB_P medulloblastoma cells;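 further: cells exposed for 96 hours; 0% = vehicle DMSO and 100% = killing by high DMSO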
[7] = HDN33 neuroblastoma growth inhibition, cell-based, chromothripsis tumors, cisplatin or BGB combos (AID 1671450); conditions: HDN33 neuroblastoma cells, stronger effect = higher value;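 further: cells exposed to compound for four days; 0% = vehicle DMSO and 100% = cell killing by high DMSO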
[8] = ICB984 medulloblastoma cell growth inhibition, synergistic combos for chromothripsis tumors, cisplatin or BGB combos (AID 1671451; call rule not given here;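 further: cells exposed for 96 hours before readout; 0% = vehicle DMSO and 100% = killing by high DMSO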); conditions: ICB984 medulloblastoma cells, drug combinations, stronger effect = higher value
[9] = LFS_MB_1R medulloblastoma cell growth inhibition, synergistic combos for chromothripsis tumors, cisplatin or BGB combos (AID 1671452); conditions: LFS_MB_1R medulloblastoma cells, stronger effect = higher value;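 further: cells exposed for 96 hours before readout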
[10] = HTB85 osteosarcoma cell growth inhibition, synergistic combos for chromothripsis tumors, BGB or cisplatin IC20 combos (AID 1671453); conditions: HTB85 osteosarcoma cells, drug combinations, stronger effect = higher value;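 further: cells exposed for 96 hours before readout; 0% = vehicle DMSO and 100% = high DMSO killing control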
[11] = CRL2098 osteosarcoma cell growth inhibition, synergistic combos for chromothripsis tumors, BGB or cisplatin IC20 combos (AID 1671454); conditions: CRL2098 osteosarcoma cells, drug combinations, stronger effect = higher value;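 further: cells exposed for 96 h before readout; 0% = vehicle DMSO and 100% = killing by high DMSO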
[12] = HD-MB03 medulloblastoma cell growth inhibition, synergistic combos for chromothripsis tumors, BGB or cisplatin IC20 combos (AID 1671455; in the data active means inhibition above about 83%;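 further: 0% = vehicle DMSO and 100% = high DMSO as cytotoxic control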); conditions: HD-MB03 medulloblastoma cells, stronger effect = higher value
[13] = UWB1.289 ovarian carcinoma cell growth inhibition, synergistic combos for chromothripsis tumors, BGB or cisplatin combos (AID 1671456); conditions: UWB1.289 ovarian carcinoma cells, stronger effect = higher value;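 further: cells exposed to compound for four days; 0% = vehicle DMSO and 100% = killing by high DMSO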
[14] = LFS_MB_2R medulloblastoma cell growth inhibition, synergistic combos for chromothripsis tumors, cisplatin combos (AID 1671457); conditions: LFS_MB_2R medulloblastoma cells, stronger effect = higher value;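 further: cells exposed to compound for four days before readout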
[15] = MDA-MB-436 breast carcinoma cell growth inhibition, synergistic combos for chromothripsis tumors, BGB or cisplatin combos (AID 1671458; call rule not given here;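 further: cells exposed for 96 hours; 0% = vehicle DMSO and 100% = killing by high DMSO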); conditions: MDA-MB-436 breast carcinoma growth inhibition, drug combinations, stronger effect = higher value
[16] = UWB1.289_BRCA1 ovarian cancer growth, cell-based, BGB or cisplatin combinations (AID 1671459); conditions: UWB1.289 BRCA1 ovarian carcinoma, drug combinations, stronger effect = higher value
[17] = human astrocyte viability loss, single and combined drugs, cytotoxicity control for chromothriptic childhood tumor combination screen, cell-based, BGB or cisplatin IC20 combos (AID 1671460); conditions: Human astrocytes, drug combinations, stronger effect = higher value;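 further: cells exposed to compounds for 96 hours before viability readout; 0% = vehicle and 100% = killing control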
[18] = growth inhibition of BT084 medulloblastoma cells, cell-based, ICGC_MB145, cisplatin and BGB IC40 combos (AID 1671461); conditions: drug combinations, stronger effect = higher value;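 further: cells exposed to drugs for 96 hours; 0% = vehicle DMSO and 100% = high DMSO full killing control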
[19] = growth inhibition of RCMB18 medulloblastoma cells, cell-based, cisplatin and BGB IC40 combos (AID 1671462); conditions: stronger effect = higher value;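 further: cells exposed to compound for four days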
[20] = growth inhibition of CRL1545 osteosarcoma cells, cell-based, cisplatin and BGB IC20 combos (AID 1671464); conditions: stronger effect = higher value;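 further: cells exposed to compound for 96 hours before readout; 0% = vehicle DMSO and 100% = high DMSO killing control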
[21] = measured here: epithelial PC-3E GFP cell survival
[22] = measured here: mesenchymal TEM4-18 mCherry cell survival
[23] = measured here: combination with BGB IC40, at 0.05 µM
[24] = measured here: with BGB IC20 combination, at 0.5 µM
[25] = measured here: with cisplatin IC20 combination, at 0.5 µM
[26] = measured here: combination with cisplatin, at 0.5 µM
[27] = measured here: combination with cisplatin, at 5 µM

## CC[C@@H]1C(=O)OC[C@@H]1Cc1cncn1C
[1]
  remaining activity: 110% (inactive)

## Nc1nc2ccc(Cl)cc2c2nc(-c3ccco3)nn12
[1]
  remaining activity: 120% (inactive)

## Cc1sc(N)c(C(=O)c2cccc(C(F)(F)F)c2)c1C
[1]
  remaining activity: 120% (inactive)

## CN1CCc2cc(Cl)c(O)cc2[C@@H](c2ccccc2)C1
[1]
  remaining activity: 107% (inactive)

## COc1cccc2c1C(=O)c1c(O)c3c(c(O)c1C2=O)C[C@@](O)(C(=O)CO)C[C@@H]3O[C@H]1C[C@H](N)[C@@H](O)[C@H](C)O1
[2]
  red/green cell ratio (normalised): 2.46 (active)
[2]; [21]
  normalised cell number: 0.19
[2]; [22]
  normalised cell number: 0.46
[3]
  AC50: 0.332 µM (active)
[4]
  AC50: 0.372 µM (active)
[5]
  IC50: 9.34 µM (active)

## CC[C@]1(O)CC2CN(CCc3c([nH]c4ccccc34)[C@@](C(=O)OC)(c3cc4c(cc3OC)N(C=O)[C@H]3[C@@](O)(C(=O)OC)[C@H](OC(C)=O)[C@]5(CC)C=CCN6CC[C@]43[C@@H]65)C2)C1 (stereo not given in full)
[2]
  red/green cell ratio (normalised): 0.69 (inactive)
[2]; [21]
  normalised cell number: 0.19
[2]; [22]
  normalised cell number: 0.13

## Cc1c(O)c(=O)ccn1C
[2]
  red/green cell ratio (normalised): 0.89 (inactive)
[2]; [21]
  normalised cell number: 1.06
[2]; [22]
  normalised cell number: 0.95

## CC(=O)N1CCN(c2ccc(OC[C@H]3CO[C@](Cn4ccnc4)(c4ccc(Cl)cc4Cl)O3)cc2)CC1
[1]
  remaining activity: 114% (inactive)
[3]
  outcome: inactive
[4]
  AC50: 23.5 µM (active)

## CC(C)N=c1cc2n(-c3ccc(Cl)cc3)c3ccccc3nc-2cc1Nc1ccc(Cl)cc1
[2]
  red/green cell ratio (normalised): 0.91 (inactive)
[2]; [21]
  normalised cell number: 0.92
[2]; [22]
  normalised cell number: 0.84
[6]; at 0.5 µM, stronger effect = higher value
  inhibition: -31% (inactive)
[6]; measured here: combination with BGB IC20, at 0.005 µM
  inhibition: 13.3%
[6]; measured here: combination with BGB IC40, at 0.005 µM
  inhibition: -22.3%
[6]; [23]
  inhibition: -8.73%
[6]; measured here: combination with cisplatin, at 0.5 µM, stronger effect = higher value
  inhibition: -48.5%
[6]; measured here: combination with cisplatin, at 5 µM, stronger effect = higher value
  inhibition: 8.75%
[7]; BGB combo, at 5 µM
  inhibition: -36.1%
[7]; at 0.5 µM
  inhibition: -26.4% (inactive)
[7]; cisplatin combo, at 5 µM
  inhibition: -41.4%
[7]; [24]
  inhibition: -15.2%
[7]; [25]
  inhibition: -29%
[7]; single agent, at 5 µM
  inhibition: -25%
[8]; BGB IC20 combo, at 0.005 µM
  inhibition: -28.4%
[8]; BGB IC40 combo, at 0.005 µM
  inhibition: 4.64%
[8]; BGB IC40 combo, at 0.05 µM
  inhibition: -16%
[8]; at 0.5 µM
  inhibition: -34.9% (inactive)
[8]; cisplatin combo, at 0.05 µM
  inhibition: -16%
[8]; cisplatin combo, at 0.5 µM
  inhibition: -47.3%
[8]; cisplatin combo, at 5 µM
  inhibition: -19.4%
[8]; measured here: 5 uM single agent, at 5 µM
  inhibition: 1.51%
[9]; at 0.5 µM
  inhibition: -25.1% (inactive)
[9]; [23]
  inhibition: -36.1%
[9]; [26]
  inhibition: -57.3%
[9]; [27]
  inhibition: -48.3%
[10]; at 0.5 µM
  inhibition: -37.4% (inactive)
[10]; measured here: with BGB IC20, at 0.5 µM
  inhibition: -54.6%
[10]; measured here: with BGB IC20, at 5 µM
  inhibition: -21.7%
[10]; measured here: with cisplatin IC20, at 0.5 µM
  inhibition: -36%
[10]; measured here: with cisplatin IC20, at 5 µM
  inhibition: -38.1%
[10]; single agent, at 5 µM
  inhibition: -29.1%
[11]; at 0.5 µM
  inhibition: -74.7% (inactive)
[11]; measured here: combination with BGB at IC20, at 0.5 µM
  inhibition: -58.6%
[11]; measured here: combination with cisplatin at IC20, at 0.5 µM
  inhibition: -130%
[12]; at 0.5 µM
  inhibition: -15.1% (inactive)
[12]; measured here: combo with BGB at IC20, at 0.5 µM
  inhibition: -15%
[12]; measured here: combo with cisplatin at IC20, at 0.5 µM
  inhibition: -18.6%
[13]; at 0.5 µM
  inhibition: -8.97% (inactive)
[13]; measured here: inhibition with BGB combination, at 0.05 µM
  inhibition: -17.6%
[13]; measured here: inhibition with cisplatin combination, at 0.05 µM
  inhibition: -17.6%
[14]; at 0.5 µM
  inhibition: -8.06% (inactive)
[14]; [26]
  inhibition: 1.44%
[14]; [27]
  inhibition: -0.801%
[15]; at 0.5 µM
  inhibition: -2.64% (inactive)
[15]; measured here: BGB combination, at 0.5 µM
  inhibition: -2.65%
[15]; measured here: BGB combination, at 5 µM
  inhibition: -11.8%
[15]; measured here: cisplatin combination, at 0.5 µM
  inhibition: -12.6%
[15]; measured here: cisplatin combination, at 5 µM
  inhibition: 0.559%
[16]; BGB combination, concentration series, at 5 µM
  inhibition: -7.22%
[16]; at 0.5 µM
  inhibition: -11.4% (inactive)
[16]; cisplatin combination, concentration series, at 5 µM
  inhibition: 14.7%
[17]; at 0.5 µM
  inhibition: -9.92% (inactive)
[17]; measured here: combo with BGB IC20, at 0.5 µM
  inhibition: 3.64%
[17]; measured here: combo with cisplatin IC20, at 0.5 µM
  inhibition: -24.8%
[18]; at 0.5 µM
  inhibition: -8.65% (inactive)
[18]; cisplatin combination, at 0.5 µM
  inhibition: -22.2%
[18]; cisplatin combination, at 5 µM
  inhibition: -55.6%
[18]; measured here: BGB IC40 combination 0.05 uM, at 0.05 µM
  inhibition: 17%
[18]; single agent, at 5 µM
  inhibition: -11.5%
[19]; at 0.5 µM
  inhibition: -9.43% (inactive)
[19]; cisplatin combo, at 5 µM
  inhibition: -32.6%
[19]; measured here: BGB IC40 combination, at 0.05 µM
  inhibition: -2.04%
[19]; [26]
  inhibition: -6.22%
[19]; single agent, at 5 µM
  inhibition: -9.57%
[20]; at 0.5 µM
  inhibition: -22.8% (inactive)
[20]; [24]
  inhibition: -40.5%
[20]; [25]
  inhibition: -13.9%
[20]; single agent, at 0.05 µM
  inhibition: -3.12%
[20]; single agent, at 5 µM
  inhibition: -18.2%

## CS(=O)(=O)c1ccc(-c2cc(Br)sc2-c2ccc(F)cc2)cc1
[1]
  remaining activity: 111% (inactive)

## COc1cccc2c1C(=O)c1c(O)c3c(c(O)c1C2=O)C[C@@](O)(C(C)=O)C[C@@H]3OC1CC(N)C(O)C(C)O1 (stereo not given in full)
[1]
  remaining activity: 110% (inactive)

## COc1cc([C@@H]2c3cc4c(cc3[C@@H](O[C@@H]3O[C@@H]5CO[C@@H](C)O[C@H]5[C@H](O)[C@H]3O)[C@H]3COC(=O)[C@H]23)OCO4)cc(OC)c1O
[3]
  AC50: 1.66 µM (active)
[4]
  outcome: inactive
[5]
  outcome: inactive

## CN1CCN2c3ncccc3Cc3ccccc3C2C1 (stereo not given)
[1]
  remaining activity: 106% (inactive)
[3]
  outcome: inactive
[4]
  outcome: inactive
[5]
  outcome: inactive

## CC(=O)O[C@H]1CCC2(C)C3=C(CCC2C1(C)C)[C@@]1(C)CC[C@@H](C(C)CCC=C(C)C)[C@]1(C)CC3 (stereo not given in full)
[2]
  red/green cell ratio (normalised): 1.21 (inactive)
[2]; [21]
  normalised cell number: 0.67
[2]; [22]
  normalised cell number: 0.81

## C[C@]12CCC3c4ccc(O)cc4C[C@@H](CCCCCCCCCS(=O)CCCC(F)(F)C(F)(F)F)C3C1CC[C@@H]2O (stereo not given in full)
[2]
  red/green cell ratio (normalised): 1.23 (inactive)
[2]; [21]
  normalised cell number: 0.99
[2]; [22]
  normalised cell number: 1.21
